Test results as given in PubChem BioAssay AID1347426 (Functional Genomics Laboratory (NCATS/FGL), 2020).
The campaign covered roughly 31,000 sequences. About 1,400 (4.5%) were called active. This is one part of a sample in which actives are shown more often than they occur. A number with no mark means an inactive call.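 The calls were made as follows: active = median seed-adjusted z-score above 1 or below -1; inactive = the rest.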

experiment: Novel Modifiers of Survival Motor Neuron (SMN) Protein: Gene Identification via Genome-wide siRNA Screen; settings: HEK293T SMN2-luciferase reporter, siRNA knockdown, 72 h; actives lie on both sides
Excerpt: Spinal muscular atrophy (SMA) is the most common neuromuscular autosomal recessive disorder and one of the leading genetic causes of infant death. SMA results from mutations inducing loss of function or deletion in the survival of motor neuron-1 gene (SMN1), leading to deficiency of the survival motor neuron (SMN) protein. Although a second nearly identical gene, SMN2, is retained in humans, its expression primarily produces an aberrantly spliced isoform that is largely unstable and quickly degraded. We performed a genome-wide RNAi screen using a cell-based reporter assay to identify genes and pathways that modulate SMN protein stability. The screen identified over 200 genes that led to the greatest increase or decrease in luciferase expression.
Using HEK293T cells stably expressing a luciferase reporter that combines the promoter and splicing based cassettes in tandem with the major portion of the native SMN2 cDNA with luciferase, we performed a genome-wide RNAi screen to identify modulators of SMN protein levels. Luciferase is expressed when full-length SMN protein is generated with luminescence signal proportional to SMN protein levels. Our luciferase-based reporter assay was used to screen Ambion Silencer Select Human Druggable Genome siRNA library (10418 genes, 3 unique siRNAs per gene) using lipid-based reverse transfection.
Briefly, 1 pmol of each siRNA was spotted to a well of a 384-well plate (Corning, Corning, NY) and 20 microL of serum-free DMEM containing […] of Lipofectamine RNAiMax (Life Technologies, Carlsbad, CA) was then added to each well. Transfected cells were maintained at 37 degrees C in 5% CO2 for 72 hours, 20 microL of ONE-Glo Reagent (Promega) was added to wells for luciferase quantification. Raw luminescence reads were normalized to Ambion(R) Silencer(R) Negative Control #2 siRNA, then log10 transformed. A robust statistical measure of median absolute deviation (MAD) to standardize siRNA activities from each screen. Common Seed Analysis was used to help prioritize clean hits as opposed to those appearing to arise from seed based off-target effects. Candidate modulators were defined as the genes having a MAD score greater than 1.0 or less than -1.0.

Sequence | median seed-adjusted z-score
GGAUGAGCAGUACCAGGCATT against PYCARD | 0.117
GAAACCCGGUGAAAAGAAATT against VARS2 | 0.288
GGAGUAGAUUUUAGCAUAATT against TNKS2 | 0.0545
GGGUACAAGUUACCUAAUATT against TDRD6 | 0
GCAUCACACUCACCAACUATT against GPR124 | 0.00658
AGCAAAGUGUUCUACCUGATT against YWHAG | 1.98 (active)
CUCUGAGUAUGUGACCGAATT against XPNPEP1 | -1.5 (active)
CAAGAAUGACUGUGAUGAATT against PLA2G12A | 0.139
GGAGCUACUUUGACUCACUTT against KCNK13 | -0.0924
GCCUACCCAUUUGUGAACATT against PEX12 | -0.129
CAUCAACGAAGGAAAUAUATT against CD27 | 0.5
GAUACGUACUAUGACCGAATT against TGM7 | 0.244
GCAGACCACCUGAAUAUGATT against TRO | 2.04 (active)
GCAUGACGACUGAACUGAUTT against MDH1B | -1.13 (active)
CAUCAAAUAUGACAACUUUTT against GALNTL4 | 0
CCAGCUCCUUUAUCAAGCATT against RAD51 | 0.594
GGACAACUAUGGUAAGAAATT against TCF7L1 | -0.251
AGAAGACUCUGGUAAUGUATT against WHSC1 | 1.17 (active)
GAGUCUGUGGUGUACCUAATT against SALL4 | -0.344
CAACACCGCCCACAACAAATT against TRIM25 | 0.859
GCCUGACCAUCUCCAUUGUTT against USH1C | -0.164
GAAGAACUCGAAUAUGUCATT against ASNSD1 | 0.437

Sequence | median seed-adjusted z-score
GGACCAUAAUCAAUGUAGATT against ZNF585A | -0.168
CGGUGCUGCUAGACGUGAATT against HSPB6 | 0.394
GAGCUGUAUUUCUAUGUCATT against PLXNA3 | 0.255
AGUUAGAGGUAGCAUUAUATT against FZD5 | -0.129
AGAGUGUGCCGGUUACCCATT against CD8B | 0.174
CAGCUGUUCUCAUAUGCUATT against ATP5G3 | 0
GGCCGAGUGUACUACUUCATT against PIN1 | 0.156
GUGGUUUCUUGAUCUGAAATT against HSDL2 | -0.0717
CAGCUUAAUUUUUACGCAATT against IPMK | -0.00138
GGUUAGACAUCAGUCCUUUTT against DHX15 | 1.36 (active)
CGGAAAAUCAGCAACAUCATT against EPS8L2 | -0.497
UGAAGUUGCUGGACGCGUATT against DAD1 | -0.45
GGAACGCAGUCAGAUUUGATT against CA5B | 0.317
GGAUUUGCCUUACCACUAATT against PPP2R5C | 1.14 (active)
GCAAGGAUAUGUACCAGAUTT against AGXT | 0.017
CGAAUAUGAUGAAGAUGUUTT against PHF17 | 1.01 (active)
GGAUCCUACUGGUAAAACUTT against NUDT5 | 0.228
CAUCUUUCCUAAAGAGUUUTT against POLR2D | -3.79 (active)
GAUUAUAAGUAUCUACGUUTT against GTPBP4 | 1.01 (active)
GGCAAAUGGUUGAGACUGATT against YWHAE | 1.38 (active)
GGAGCAAAACAGAUCUUGATT against PINX1 | 0.11
GACCCUAAGCAGUAUAAGATT against CHSY3 | -0.113

Sequence | median seed-adjusted z-score
CAAAUCUGCUCAUCGAAAATT against MID1 | -0.294
CACUCGAAAUUUUGAAGCATT against CHD4 | 0.625
GAAUGGACUGGUACCUAUUTT against ALDOB | -1.34 (active)
GGCAAGUAGAUAGUACAUUTT against ZNF507 | -0.262
CAAUGUCCCAAGAUAAAGATT against PRPSAP1 | 0.224
CCCUAAAGUUAAUCACCCATT against NUCB2 | 0.45
UAAUAAAGCGGAUUCUAGATT against THAP7 | -0.0317
GGGCAGUUCUUGCAACCAUTT against ALDH1A2 | 0.564
GGAUGAUAUUAACAGGUCATT against USP8 | 0.743
CAGCUUCAGGAGAAUGAAATT against PPP1CC | -0.344
GGCUACAACGUGACCAAGATT against FZD4 | 0.0695
ACAGCGAGGUCAAAAGAAATT against HSD11B1 | -0.174
GCCUAUUCCUUCAAGUAUUTT against SUPT6H | -2.54 (active)
CAUACGGACUGUACCUUUATT against PSMC5 | -1.06 (active)
CCCUCUUUGGUCUAACUCATT against HOXA3 | 0.315
GAGAUAUUUGAGUCGUUAATT against GBP7 | 0
GAAUGCUCCUUUACCAGAATT against GRB10 | -0.0341
CCCAAUUCAGAUUACUACATT against POLN | -0.129
GAAACAACUUGAUUUCGAATT against PCDHB8 | 1.15 (active)
CGAUAUCUGACGCAGCUAATT against RPS6KA2 | 0.139
GCUAACUACCAAGUCCUAATT against SLC8A1 | 0.221
GGACUUCUUUUGUCAUGCATT against BCKDHB | 0.366

Sequence | median seed-adjusted z-score
GCAAGCGAGUCAACACCAATT against DRD2 | -0.0273
GGAUGAGAAAGUCGUGAAATT against TSHZ2 | -0.361
CCAUAUAAGUUUACGUUUATT against TM9SF2 | 1.09 (active)
UCACUGUCCCAGACACCAATT against EPO | 0.148
CACCCUGCAGGUUCCCAUATT against HSD17B14 | 0.386
GGGUGCACCAGAAACAUUATT against VEZF1 | 0.974
GAAAGAUGGUGUUGACUUUTT against ALDOB | -1.34 (active)
CCGCAGUUCUAGGUCCAAUTT against ABCC2 | -0.0464
CAACUUGGACAAGACCUUATT against GYS1 | 0.874
AGUACAACCUGGUGACGCATT against ZNF710 | 0
GGGAAGUCUUUUAAUCGUATT against ZNF780B | -0.332
GCAACAUGCAGAUAGGUUATT against PHF14 | 0.354
GGAUUCUCAGUUACACUUATT against SLC25A3 | -0.495
CGGAGUUUGUUGAUAUCGATT against LGI2 | 0
GGAUGGGCCUUGAAGCCUUTT against GPR97 | -0.0155
GCUGAGGAGUCAGUGCAUGTT against TNFRSF18 | 0.154
GGGCGGUACUUUACAACUATT against KCTD9 | 1.31 (active)
GCAUAACUUGAAUAGUACATT against AKAP11 | -0.0405
GCGAGUAGAUAAUAUCGAATT against MAP3K5 | -0.285
GUAUCAUGCCCAUCUGAAATT against ZMAT4 | -0.0468
GGAUCUUCGUGAAGUAUUUTT against TRA2A | -0.187
GACUGAAUGUUUAUACAGUTT against OSBPL1A | 0.0845

Sequence | median seed-adjusted z-score
CUUGUGUUCUGAGAAUACATT against KRT83 | 1.15 (active)
GGCUUGACCUUUUUCGUCUTT against DYNC2H1 | -0.613
CAUUUCGACUGGAUCAUAUTT against CLK1 | -0.436
GAAAGACUCUUACCAUUUUTT against SSBP4 | 0.254
GCAACUUCCUAGAACUGUUTT against PCYT1B | 0.177
CCAAGCCUCUUUCCUACAATT against GPR52 | -1.17 (active)
GGAAAAUCAUUGUGCUAAUTT against VN2R1P | -0.25
ACUCUAUCCUUGCUUUGCATT against ZNF219 | 0.127
GAGCCUCCUCAAAUCCAAATT against SERPING1 | -0.244
UGCAGCCUCUCCAAACUUATT against SP6 | -0.176
GAACGUACUCUUGCUUAUATT against ATP6V1D | 0.594
GAAGGACCCAGAUCUCUUUTT against ADCK1 | -0.177
CGUCAUGAGCCUCUACGAATT against PTPN5 | 0.22
GAAGCACAUUGUUUCCAGATT against SERGEF | -0.308
GAACAGAUCCGGAAGAAGATT against NR1H2 | 0.069
GGUUGGAACUCGUUCCUCATT against NLGN4X | -0.1
GGCCUAUUUCCAAACCGAUTT against RICS | 0.665
ACAAGCACCUAGACCAUGATT against ANGPTL4 | 1.37 (active)
GCAGCUCCAGUAACCUCAATT against ZNF683 | -0.452
GAAUCACCAGCUAAACUAUTT against STARD6 | 0.0605
